For 8 compounds, growth results are on record in PubChem BioAssay (NCI).

“And” between values parts separate entries of the source, which are not always exact repeats. Identical values can stand only once. This is part of a sample that, as a whole, favours compounds with a hit. Of some 83,000 tested, about 20% had one in any assay.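 Interpretation: 100, growth as untreated; towards 0, rising growth inhibition; 0, no net growth; 0 to -100, cell death. Compounds scoring below 10 were considered active.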 The source made the active and inactive calls.

Among the test systems are HT29 colon; SNB-75 CNS; SNB-19 CNS; U251 CNS; PC-3 prostate; SK-MEL-5 melanoma; UACC-62 melanoma; LOX IMVI melanoma; SK-MEL-28 melanoma; SK-MEL-2 melanoma; EKVX NSCLC; UO-31 renal; TK-10 renal; ACHN renal; CAKI-1 renal; A498 renal; CCRF-CEM leukemia; MOLT-4 leukemia; HCT-15 colon; SN12C renal.
What all share (assay): NCI-60 one-dose screen, 48 h (100 = growth as untreated, 0 = no growth, -100 = all killed)
Conditions in all cases: 10 µM unless noted

On to `N#CC1C(=O)SC2c3ccccc3C(=O)c3ccccc3C12` (stereo not given), for which the growth in the assay on HT29 colon was 97.7% (inactive); in the assay with SNB-75 CNS, 96.3% (inactive); in the assay with SNB-19 CNS it was 99.4% (inactive); with U251 CNS, 92% (inactive); in the assay on PC-3 prostate, 82.1% (inactive); in the assay with SK-MEL-5 melanoma it was 97.2% (inactive). Also, the growth is 89.2% (inactive) in the assay with UACC-62 melanoma; 95.3% (inactive) with LOX IMVI melanoma; 112% (inactive) in the assay with SK-MEL-28 melanoma; 98.5% (inactive) with SK-MEL-2 melanoma; 107% (inactive) with EKVX NSCLC; 89.5% (inactive) in the assay on UO-31 renal. Also, the growth is 99.5% (inactive) in the assay with TK-10 renal; 114% (inactive) in the assay with ACHN renal; 88% (inactive) in the assay on CAKI-1 renal; 105% (inactive) with A498 renal; 95% (inactive) with CCRF-CEM leukemia; 99.6% (inactive) in the assay on MOLT-4 leukemia.
Turning to `N[C@H](C(=O)O)[C@@H]1CC(Cl)=NO1`, the growth with HCT-15 colon is 15.9% [20 µM] (inactive); in the assay with SNB-75 CNS it was 27.3% [20 µM] (inactive); with U251 CNS, 26.8% [20 µM] (inactive); in the assay on PC-3 prostate it was 31% [20 µM] (inactive); in the assay with SK-MEL-5 melanoma, 11.4% [20 µM] (inactive); with UACC-62 melanoma it was 22.4% [20 µM] (inactive). In addition, the growth was 13.2% [20 µM] (inactive) with LOX IMVI melanoma; 34.7% [20 µM] (inactive) in the assay on SK-MEL-28 melanoma; 46.3% [20 µM] (inactive) in the assay with SK-MEL-2 melanoma; 23.6% [20 µM] (inactive) in the assay on EKVX NSCLC; 19.6% [20 µM] (inactive) in the assay with SN12C renal; 34.8% [20 µM] (inactive) in the assay on UO-31 renal. Moreover, the growth is 24.7% [20 µM] (inactive) in the assay on TK-10 renal; 21.5% [20 µM] (inactive) with ACHN renal; 18.3% [20 µM] (inactive) with CAKI-1 renal; 13.6% [20 µM] (inactive) in the assay with A498 renal; 19% [20 µM] (inactive) in the assay with CCRF-CEM leukemia; 23.5% [20 µM] (inactive) in the assay with MOLT-4 leukemia.
As for `COC(=O)Nc1nc2ccc(C(=O)c3ccccc3)cc2[nH]1`, the growth was 30.2% (inactive) and 14.1% (inactive) and 15.8% (inactive) in the assay with HCT-15 colon; 8.68% (active) and 89.4% (inactive) and 23.9% (inactive) in the assay with SNB-75 CNS; 33.6% (inactive) and 14.3% (inactive) and 33.1% (inactive) in the assay with SNB-19 CNS; 23.7% (inactive) and 19.9% (inactive) and 16.9% (inactive) in the assay with U251 CNS; 8.39% (active) and 4.91% (active) and -9.41% (active) with SK-MEL-5 melanoma; 47.8% (inactive) and 31.1% (inactive) and 37.4% (inactive) with UACC-62 melanoma. Further, the growth is 37.6% (inactive) and 31.3% (inactive) and 31.1% (inactive) in the assay with LOX IMVI melanoma; 48.9% (inactive) and 61.5% (inactive) and 55.6% (inactive) in the assay with SK-MEL-28 melanoma; 44.1% (inactive) and 45.4% (inactive) and -21.7% (active) in the assay on SK-MEL-2 melanoma; 60.4% (inactive) and 39% (inactive) and 21.6% (inactive) in the assay on EKVX NSCLC; 54.9% (inactive) and 28.7% (inactive) and 58.1% (inactive) in the assay on SN12C renal; 48% (inactive) and 38.3% (inactive) and 25.3% (inactive) with UO-31 renal. Moreover, the growth in the assay with TK-10 renal was 65% (inactive) and 75.9% (inactive) and 44.6% (inactive); in the assay on ACHN renal, 48.3% (inactive) and 54.2% (inactive); with CAKI-1 renal it was 48.8% (inactive) and 27.1% (inactive) and 15% (inactive); in the assay with CCRF-CEM leukemia it was 15.7% (inactive) and -14.1% (active) and 1.15% (active); in the assay with MOLT-4 leukemia it was 19.3% (inactive) and 7.52% (active) and 7.55% (active).
In the case of `O=C1c2cccnc2-c2nccc3c2c1nc1cc(Br)ccc13`, the growth with HCT-15 colon was -49.5% (active) and -71.3% (active); in the assay with SNB-75 CNS, 9.53% (active) and -98.7% (active); with SNB-19 CNS, -49.7% (active) and -79% (active); with U251 CNS, -75% (active) and -97.8% (active); with UACC-62 melanoma, -95.1% (active) and -74.6% (active); in the assay on SK-MEL-28 melanoma, -67.5% (active) and -74.4% (active). Besides, the growth is 16.8% (inactive) and -59% (active) in the assay with SK-MEL-2 melanoma; 32% (inactive) and -81.4% (active) with EKVX NSCLC; 11.5% (inactive) and -70.9% (active) with SN12C renal; -80% (active) and -93% (active) in the assay with UO-31 renal; 44.5% (inactive) and -98.9% (active) with TK-10 renal; -72.9% (active) and -92.1% (active) in the assay on ACHN renal. Moreover, the growth is -49.6% (active) and -90.7% (active) with CAKI-1 renal; -52% (active) and -78.4% (active) with A498 renal; -26.3% (active) and -4.46% (active) in the assay on CCRF-CEM leukemia; -39.5% (active) and -31% (active) with MOLT-4 leukemia.
Take `CCOC(=O)/C=C/c1ccc([N+](=O)[O-])o1`: the growth in the assay on HCT-15 colon is -3.85% (active); with SNB-75 CNS, 98.7% (inactive); in the assay with U251 CNS, 82.6% (inactive); in the assay on SK-MEL-5 melanoma, 69.1% (inactive); in the assay with UACC-62 melanoma it was 32.6% (inactive); in the assay on LOX IMVI melanoma it was -29.6% (active). Moreover, the growth in the assay on SK-MEL-2 melanoma was 85.3% (inactive); in the assay with EKVX NSCLC, 107% (inactive); in the assay on SN12C renal, 85.5% (inactive); in the assay on UO-31 renal it was 38.5% (inactive); with TK-10 renal, 40.7% (inactive); in the assay on ACHN renal, 9.88% (active). Moreover, the growth is 9% (active) in the assay on CAKI-1 renal, 102% (inactive) in the assay on A498 renal, 7.26% (active) in the assay with CCRF-CEM leukemia and -3.02% (active) with MOLT-4 leukemia.
Regarding `O=C(/C=C/C=C/c1ccccc1)c1ccco1`, the growth in the assay with HCT-15 colon is 92.2% (inactive); with SNB-75 CNS, 83% (inactive); with SNB-19 CNS, 92.5% (inactive); with U251 CNS, 56.4% (inactive); in the assay on PC-3 prostate, 85.9% (inactive); in the assay with UACC-62 melanoma, 72.1% (inactive). In addition, the growth with SK-MEL-2 melanoma was 103% (inactive); in the assay on EKVX NSCLC it was 112% (inactive); in the assay with SN12C renal, 99.8% (inactive); in the assay with UO-31 renal, 62.6% (inactive); in the assay with TK-10 renal it was 128% (inactive); with ACHN renal, 107% (inactive). In addition, the growth was 97.3% (inactive) with CAKI-1 renal, 106% (inactive) with A498 renal and 30.2% (inactive) in the assay on CCRF-CEM leukemia.
In the case of `CC1(C)CC([P+](c2ccccc2)(c2ccccc2)c2ccccc2)=NN1`, the growth in the assay on HCT-15 colon was 94.3% (inactive); with SNB-75 CNS it was 34.3% (inactive); with SNB-19 CNS, 44.5% (inactive); with U251 CNS, 25.5% (inactive); in the assay on SK-MEL-5 melanoma it was 12.4% (inactive); with UACC-62 melanoma, 32.2% (inactive). The growth in the assay with LOX IMVI melanoma was 43.1% (inactive); with SK-MEL-28 melanoma it was 67.9% (inactive); in the assay on SK-MEL-2 melanoma, -19.2% (active); in the assay with EKVX NSCLC it was 67.4% (inactive); in the assay with SN12C renal, 30.4% (inactive); with UO-31 renal, 67.8% (inactive). The growth in the assay with TK-10 renal was 56.4% (inactive); in the assay on ACHN renal, 88.1% (inactive); in the assay on CAKI-1 renal it was 90.1% (inactive); in the assay on CCRF-CEM leukemia it was 41.3% (inactive); in the assay with MOLT-4 leukemia it was 21% (inactive).
As for `COc1ccc2nc3cc(Cl)ccc3c(NCCNc3c4ccc(Cl)cc4nc4ccc(OC)cc34)c2c1`, the growth with HCT-15 colon is -65.9% (active); in the assay with SNB-75 CNS, -86.8% (active); in the assay with SNB-19 CNS, -87.7% (active); with U251 CNS, -84% (active); in the assay on PC-3 prostate, -63% (active); in the assay on SK-MEL-5 melanoma, -96.5% (active). Further, the growth was -88.4% (active) with UACC-62 melanoma; -84.9% (active) in the assay on LOX IMVI melanoma; -86.4% (active) with SK-MEL-28 melanoma; -73.1% (active) with SK-MEL-2 melanoma; -83.5% (active) with EKVX NSCLC; -90.3% (active) in the assay with UO-31 renal. Besides, the growth was -92.7% (active) in the assay on TK-10 renal; -94.7% (active) in the assay with ACHN renal; -79.8% (active) with CAKI-1 renal; 22.2% (inactive) with A498 renal; -10.9% (active) in the assay with CCRF-CEM leukemia; -76% (active) with MOLT-4 leukemia.
